Reference: PubChem BioAssay (Tox21)
A number with no mark means an inactive call. Records with an inconclusive call do not appear. Where a call stands in place of a potency, no number is given. The source made the active and inactive calls. Unless noted, the call rests on the fitted dose curve; in most records, active means well fitted curve in the direction sought with a large enough effect in the repeat runs; inconclusive means weak or mixed curves; inactive means no such curve, though single readings can be large; an effect the other way counts as inactive or inconclusive.

Columns and labels:
[1] = target: Estrogen receptor (Homo sapiens) (UniProt P03372); assay: qHTS assay to identify small molecule agonists of the estrogen receptor alpha (ER-alpha) signaling pathway in the presence of an antagonist (AID 1259383; calls by dose curve; further: top concentration of the series differs between compounds; nearly all actives have a fitted effect of over 15% in size)
Sequence of Estrogen receptor (Homo sapiens) (P03372 whole entry, looked up): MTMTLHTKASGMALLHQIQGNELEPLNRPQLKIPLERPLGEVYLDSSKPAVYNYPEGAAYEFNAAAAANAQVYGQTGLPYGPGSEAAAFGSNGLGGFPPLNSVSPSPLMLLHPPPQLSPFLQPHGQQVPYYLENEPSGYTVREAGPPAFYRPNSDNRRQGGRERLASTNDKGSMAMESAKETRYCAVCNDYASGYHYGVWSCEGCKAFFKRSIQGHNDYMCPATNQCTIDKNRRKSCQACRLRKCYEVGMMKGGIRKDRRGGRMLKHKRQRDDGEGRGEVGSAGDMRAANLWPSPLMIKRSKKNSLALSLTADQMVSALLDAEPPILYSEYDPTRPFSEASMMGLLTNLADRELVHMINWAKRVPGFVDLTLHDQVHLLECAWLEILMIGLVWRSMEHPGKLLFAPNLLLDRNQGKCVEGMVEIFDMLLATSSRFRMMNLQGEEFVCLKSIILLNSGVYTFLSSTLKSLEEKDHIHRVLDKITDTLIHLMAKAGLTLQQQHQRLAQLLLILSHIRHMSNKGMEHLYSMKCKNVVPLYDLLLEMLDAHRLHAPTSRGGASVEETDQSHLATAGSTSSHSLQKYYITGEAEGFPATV
Procedure, shortened: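 Using VM7Luc4E2 cells seeded 24hr before treatment, antagonist ICI-182,780 (10.0nM final) was added, followed by compounds at 15 concentrations. Plates incubated 22hr; ONE-Glo luminescence quantified reporter activity.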

[2] = qHTS assay to identify small molecule agonists or antagonists of the thyroid stimulating hormone receptor (TSHR) signaling pathway - wild type cell line counter screen (AID 1259384; calls by dose curve)
Procedure, shortened: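 Wild-type HEK293 cells were plated 18 h at 37 C/5% CO2, pin-dosed with compound plus Ro20-1724 medium, held 30 min at room temperature, then given cAMP-d2 and anti-cAMP-cryptate; fluorescence was read after 1 h. Fifteen concentrations, triplicate.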

[3] = target: Thyrotropin receptor (Homo sapiens) (UniProt P16473); assay: qHTS assay to identify small molecule antagonists of the thyroid stimulating hormone receptor (TSHR) signaling pathway (AID 1259385; calls by dose curve; further: nearly all actives have a fitted effect of over 20% in size)
Sequence of Thyrotropin receptor (Homo sapiens) (P16473 whole entry, looked up): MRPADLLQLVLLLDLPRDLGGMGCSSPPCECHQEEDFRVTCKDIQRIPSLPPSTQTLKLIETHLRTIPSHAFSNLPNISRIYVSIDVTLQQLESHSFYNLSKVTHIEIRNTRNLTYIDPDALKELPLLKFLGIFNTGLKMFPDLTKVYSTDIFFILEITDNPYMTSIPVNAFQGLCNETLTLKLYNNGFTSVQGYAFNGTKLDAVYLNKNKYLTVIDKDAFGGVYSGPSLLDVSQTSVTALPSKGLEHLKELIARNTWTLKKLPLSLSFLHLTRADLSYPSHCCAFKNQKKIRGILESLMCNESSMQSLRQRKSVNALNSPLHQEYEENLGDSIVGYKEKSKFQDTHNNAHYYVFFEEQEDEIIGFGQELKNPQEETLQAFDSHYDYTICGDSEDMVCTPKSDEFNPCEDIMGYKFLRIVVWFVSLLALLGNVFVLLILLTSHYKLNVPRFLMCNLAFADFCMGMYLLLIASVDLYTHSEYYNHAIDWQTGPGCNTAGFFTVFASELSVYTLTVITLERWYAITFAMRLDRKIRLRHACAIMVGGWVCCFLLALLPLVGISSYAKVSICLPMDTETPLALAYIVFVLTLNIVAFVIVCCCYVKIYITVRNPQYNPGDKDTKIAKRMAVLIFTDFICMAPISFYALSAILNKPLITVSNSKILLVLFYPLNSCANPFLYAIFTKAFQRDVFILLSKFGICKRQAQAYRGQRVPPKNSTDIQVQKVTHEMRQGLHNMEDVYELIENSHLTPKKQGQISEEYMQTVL
Procedure, shortened: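 TSHR-HEK293 cells were plated and held 18 h at 37C/5% CO2, then given compound plus Ro20-1724 and stimulated with TSH at 1.5 ng/mL final. After 30 min at room temperature, cAMP was detected with cAMP-d2/anti-cAMP-cryptate (1 h) by fluorescence.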

[4] = qHTS assay to identify small molecule agonists of the estrogen receptor alpha (ER-alpha) signaling pathway in the presence of an antagonist - cell viability counter screen (AID 1259386);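 further: cells exposed to compounds for 22 h at 37 °C before the viability read; nearly all actives have a fitted effect of over 30% in size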; further: potency means the concentration at half of the fitted maximal effect
Procedure, shortened: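 ICI-182,780 at 10.0nM final accompanies the compound titration (15 concentrations, 22hr, 37C) on VM7Luc4E2 cells. The CellTiter-Fluor fluorescence readout runs in the same wells as the luciferase assay.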

[5] = target: Progesterone receptor (Homo sapiens) (UniProt P06401); assay: qHTS assay to identify small molecule agonists of the progesterone receptor (PR) signaling pathway (AID 1346784; calls by dose curve; further: nearly all actives have a fitted effect of over 30% in size)
Sequence of Progesterone receptor (Homo sapiens) (P06401 whole entry, looked up): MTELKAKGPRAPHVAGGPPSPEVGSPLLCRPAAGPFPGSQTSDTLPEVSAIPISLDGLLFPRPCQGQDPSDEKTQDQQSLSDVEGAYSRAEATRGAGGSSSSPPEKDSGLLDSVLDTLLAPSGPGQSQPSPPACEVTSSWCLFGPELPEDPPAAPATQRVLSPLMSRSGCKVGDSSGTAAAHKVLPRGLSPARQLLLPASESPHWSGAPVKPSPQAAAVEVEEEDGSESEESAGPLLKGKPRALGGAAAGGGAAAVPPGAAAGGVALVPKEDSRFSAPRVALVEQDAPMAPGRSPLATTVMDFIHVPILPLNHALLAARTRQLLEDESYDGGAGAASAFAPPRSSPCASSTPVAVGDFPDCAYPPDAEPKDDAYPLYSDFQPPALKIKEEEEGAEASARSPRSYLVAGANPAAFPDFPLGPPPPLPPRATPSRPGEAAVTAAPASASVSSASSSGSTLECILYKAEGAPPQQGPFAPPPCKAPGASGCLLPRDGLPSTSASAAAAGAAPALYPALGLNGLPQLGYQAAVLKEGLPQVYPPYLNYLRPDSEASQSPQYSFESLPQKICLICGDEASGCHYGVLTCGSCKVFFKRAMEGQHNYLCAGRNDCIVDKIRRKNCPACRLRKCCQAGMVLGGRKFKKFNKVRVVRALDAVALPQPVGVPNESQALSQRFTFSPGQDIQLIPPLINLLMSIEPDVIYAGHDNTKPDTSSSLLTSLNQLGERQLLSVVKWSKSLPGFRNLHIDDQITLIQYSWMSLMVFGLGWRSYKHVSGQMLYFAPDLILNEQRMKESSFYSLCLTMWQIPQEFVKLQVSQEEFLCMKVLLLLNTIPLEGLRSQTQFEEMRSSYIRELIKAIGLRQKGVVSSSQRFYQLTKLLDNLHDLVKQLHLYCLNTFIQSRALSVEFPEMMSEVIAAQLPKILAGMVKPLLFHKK
Procedure, shortened: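 Reporter assay, GripTite PR-UAS-bla HEK 293T cells: 16 hr exposure to DMSO-dissolved compounds at 37C, 5% CO2, in steroid-depleted (2% charcoal-stripped FBS) medium; beta-lactamase measured by FRET fluorescence.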

[6] = qHTS assay to identify small molecule antagonists of the TGF-beta/Smad signaling pathway - cell viability counter screen (AID 1346824); further: nearly all actives have a fitted effect of over 50% in size
Procedure, shortened: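 SBE-bla HEK 293T cells were plated overnight at 37 C, then given compounds in DMSO plus TGF-beta1 (added as 0.25 ng/mL solution) for 5 hr. After the bla read, CellTiter-Glo was added to the same wells and luminescence read after 30 min at room temperature.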

[7] = qHTS assay to identify small molecule agonists of the TGF-beta/Smad signaling pathway - cell viability counter screen (AID 1346829); further: top concentration of the series differs between compounds; nearly all actives have a fitted effect of over 45% in size
Procedure, shortened: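 Cytotoxicity counter screen: CellTiter-Glo luminescence (30 min, room temperature) measured in the SBE-bla HEK 293T reporter wells after 5 hr compound treatment at 37 C and the 2 hr substrate step.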

[8] = qHTS assay to identify small molecule agonists of the TGF-beta/Smad signaling pathway (AID 1346859; active means well fitted activation curve with a large enough effect in the signal ratio in the repeat runs, not every such curve was filed as active; the % refers to the signal ratio; further: series mostly up to about 77 µM)
Procedure, shortened: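 Screening used HEK 293T SBE-bla cells at 4,000/well. Test agents: 5 hr, 37 C. Detection: FRET substrate, 2 hr RT, then excitation 405 nm with emissions at 460 and 530 nm.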

[9] = target: Thyrotropin-releasing hormone receptor (Homo sapiens) (UniProt P34981); assay: qHTS assay to identify small molecule antagonists of the thyrotropin-releasing hormone receptor (TRHR) signaling pathway (AID 1346877; active means well fitted inhibition curve with a large enough effect in the repeat runs, not every such curve was filed as active; further: series mostly up to about 51 µM)
Sequence of Thyrotropin-releasing hormone receptor (Homo sapiens) (P34981 whole entry, looked up): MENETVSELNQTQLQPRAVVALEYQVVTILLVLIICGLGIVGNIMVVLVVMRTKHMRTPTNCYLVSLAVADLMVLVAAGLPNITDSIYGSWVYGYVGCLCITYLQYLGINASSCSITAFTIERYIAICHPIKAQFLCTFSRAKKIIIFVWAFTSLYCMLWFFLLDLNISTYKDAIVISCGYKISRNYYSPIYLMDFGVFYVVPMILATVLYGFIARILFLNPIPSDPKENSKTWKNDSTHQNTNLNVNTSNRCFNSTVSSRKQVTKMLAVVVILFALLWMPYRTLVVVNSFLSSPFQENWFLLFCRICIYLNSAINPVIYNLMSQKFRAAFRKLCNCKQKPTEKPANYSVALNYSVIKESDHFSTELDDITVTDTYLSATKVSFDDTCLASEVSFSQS
Procedure, shortened: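 Screening used HEK293 cells engineered with TRHR, with a brief 5 min room-temperature compound exposure preceding addition of TRH to 1 nM. The read-out was kinetic calcium-dye fluorescence, concentration-response from 15 doses in triplicate.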

[10] = target: Thyrotropin-releasing hormone receptor (Homo sapiens) (UniProt P34981); assay: qHTS assay to identify small molecule agonists of the thyrotropin-releasing hormone receptor (TRHR) signaling pathway (AID 1346891; calls by dose curve; further: series mostly up to about 58 µM)
Procedure, shortened: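 Readout was intracellular calcium fluorescence in TRHR-Hek293 cells. Cells were incubated 18 h, dye-loaded 2 h at 37 °C, and treated with compound in agonist mode.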

[11] = Human pregnane X receptor (PXR) small molecule agonists, qHTS cell viability counter screen (AID 1346977); further: nearly all actives have a fitted effect of over 50% in size; further: potency means the concentration at half of the fitted maximal effect
Procedure, shortened: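 In each well, the PXR reporter HepG2 line was checked for viability: CellTiter-Fluor reagent added 23hr post-dosing, fluorescence read after 1hr incubation at 37C.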

[12] = Caspase-3/7 induction in HepG2 cells by small molecules, qHTS assay (AID 1346978); further: nearly all actives have a fitted effect of over 15% in size
Procedure, shortened: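 Wild-type HepG2 cells (2,000/well) were settled 5 h at 37 C, 5% CO2, then exposed to compounds in DMSO for 17 h. Caspase-3/7 activity was read by luminescence 30 min after adding Caspase-Glo 3/7 reagent at room temperature.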

[13] = Caspase-3/7 induction in CHO-K1 cells by small molecules, qHTS assay (AID 1346980); further: nearly all actives have a fitted effect of over 15% in size
Procedure, shortened: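 Wild-type cells were seeded at 1,500 per well and settled 5 hr at 37 C, 5% CO2, then exposed to DMSO-dissolved compounds for 17 hr. Caspase-Glo 3/7 reagent was added, and luminescence was read after 30min at room temperature.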

[14] = Caspase-3/7 induction in HepG2 cells by small molecules, qHTS cell viability counter screen (AID 1346981); further: nearly all actives have a fitted effect of over 30% in size; further: potency means the concentration at half of the fitted maximal effect
Procedure, shortened: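 Multiplexed with the caspase-3/7 assay: HepG2 cells, 16 hr compound treatment, CellTiter-Fluor viability detection by fluorescence.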

[15] = target: Nuclear receptor subfamily 1 group I member 2 (Homo sapiens) (UniProt O75469); assay: Human pregnane X receptor (PXR) small molecule agonists, qHTS assay (AID 1346982); further: nearly all actives have a fitted effect of over 35% in size
Sequence of Nuclear receptor subfamily 1 group I member 2 (Homo sapiens) (O75469 whole entry, looked up): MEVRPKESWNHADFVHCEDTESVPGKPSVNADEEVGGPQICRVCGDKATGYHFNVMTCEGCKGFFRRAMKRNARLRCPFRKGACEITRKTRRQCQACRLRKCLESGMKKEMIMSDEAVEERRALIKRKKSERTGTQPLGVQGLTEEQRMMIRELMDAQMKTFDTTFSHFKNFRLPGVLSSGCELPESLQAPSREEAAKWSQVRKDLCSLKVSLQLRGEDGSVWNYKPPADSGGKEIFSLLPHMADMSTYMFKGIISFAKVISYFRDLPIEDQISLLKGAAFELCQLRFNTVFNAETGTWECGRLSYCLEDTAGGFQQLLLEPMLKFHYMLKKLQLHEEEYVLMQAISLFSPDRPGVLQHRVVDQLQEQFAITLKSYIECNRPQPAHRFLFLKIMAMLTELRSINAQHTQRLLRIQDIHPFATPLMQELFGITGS
Procedure, shortened: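 We seeded PXR-Luc HepG2 cells in assay medium containing 5% charcoal-stripped FBS, added compounds 5 hr later, incubated 24 hr, and read luminescence with ONE-Glo reagent.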

[16] = target: Progesterone receptor (Homo sapiens) (UniProt P06401); assay: qHTS assay to identify small molecule antagonists of the progesterone receptor (PR) signaling pathway (AID 1346795; active means well fitted inhibition curve with a large enough effect in the signal ratio in the repeat runs, not every such curve was filed as active; the % refers to the signal ratio)
Procedure, shortened: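 Stimulus R5020 at 1 nM final; cells HEK293T PR-UAS-bla; medium with 2% charcoal-stripped FBS; compound exposure 16 hr at 37C, 5% CO2; detection by FRET beta-lactamase substrate, 2 hr, room temperature.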

[17] = qHTS assay to identify small molecule agonists of the progesterone receptor (PR) signaling pathway - cell viability counter screen (AID 1346799; calls by dose curve; further: nearly all actives have a fitted effect of over 45% in size)
Procedure, shortened: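 Multiplexed viability read: CellTiter-Glo luminescence, 30 min RT, following LiveBLAzer FRET measurement on PR-UAS-bla HEK293T cells exposed to compounds 16 hr.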

[18] = Caspase-3/7 induction in CHO-K1 cells by small molecules, qHTS cell viability counter screen (AID 1346979); further: nearly all actives have a fitted effect of over 35% in size
Procedure, shortened: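 Following a 5hr settling period, CHO-K1 cells at 1,500 per well received DMSO-dissolved compounds. Cell viability was quantified 16hr later by CellTiter-Fluor fluorescence, measured after 1hr with reagent at 37C.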

[19] = target: Nuclear receptor subfamily 1 group I member 2 (Rattus norvegicus) (UniProt Q9R1A7); assay: Rat pregnane X receptor (rPXR) activation by small molecules, qHTS assay (AID 1346983); conditions: rPXR luciferase reporter cells, One-Glo luminescence, 24 h; max activation: active compounds read high; further: nearly all actives have a fitted effect of over 20% in size
Sequence of Nuclear receptor subfamily 1 group I member 2 (Rattus norvegicus) (Q9R1A7 whole entry, looked up): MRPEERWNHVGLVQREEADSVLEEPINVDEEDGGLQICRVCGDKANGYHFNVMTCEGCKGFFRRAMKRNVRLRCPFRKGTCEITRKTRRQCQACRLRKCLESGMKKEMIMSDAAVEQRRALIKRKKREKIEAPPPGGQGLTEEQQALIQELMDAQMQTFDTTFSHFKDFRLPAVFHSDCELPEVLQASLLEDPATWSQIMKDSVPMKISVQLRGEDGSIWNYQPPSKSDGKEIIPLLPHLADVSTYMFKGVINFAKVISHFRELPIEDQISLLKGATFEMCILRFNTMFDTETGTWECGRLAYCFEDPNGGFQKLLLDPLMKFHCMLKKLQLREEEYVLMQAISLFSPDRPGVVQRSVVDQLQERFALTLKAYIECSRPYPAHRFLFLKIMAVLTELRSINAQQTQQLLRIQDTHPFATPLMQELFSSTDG
Procedure, shortened: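 Cell-based rPXR luciferase reporter assay, 2,000 cells per well, rested 5hr at 37 C before compound addition in DMSO, then 24 hr at 37 C. One-Glo reagent was added and luminescence read after 30 min at room temperature.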

[20] = qHTS assay to identify small molecule antagonists of the progesterone receptor (PR) signaling pathway - cell viability counter screen (AID 1346798); further: series mostly up to about 92 µM; nearly all actives have a fitted effect of over 50% in size
Procedure, shortened: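 In the same plates used for the beta-lactamase readout, cell viability of compound- and R5020-treated PR-UAS-bla HEK293T cells (16 hr, 37C) was assessed by CellTiter-Glo luminescence.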

SMILES	outcome [1]	outcome [2]	outcome [3]	Potency [4]	Potency [5]	outcome [6]	outcome [7]	outcome [8]	outcome [9]	outcome [10]	Potency [11]	outcome [12]	outcome [13]	Potency [14]	Potency [15]	Potency [16]	Potency [17]	Potency [18]	max activation [19] [%]	Potency [20]
CCN(CCO)c1cccc(C)c1	inactive	inactive	inactive	inactive	inactive	inactive	inactive	inactive	inactive	inactive	inactive	inactive	inactive	inactive	inactive	–	–	–	–	–
Cc1nc2n(c(=O)c1CCN1CCC(C(=O)c3ccc(F)cc3)CC1)CCS2	inactive	inactive	inactive	–	inactive	inactive	inactive	inactive	inactive	inactive	–	inactive	–	inactive	inactive	inactive	inactive	inactive	–	–
O=C(/C=C/c1ccccc1)NCCO	inactive	inactive	inactive	inactive	–	inactive	inactive	inactive	inactive	–	inactive	inactive	inactive	inactive	inactive	inactive	inactive	–	-0.885	–
O=C1CC[C@H](C(=O)N2CCCCC2)N1	inactive	inactive	inactive	inactive	–	inactive	inactive	inactive	–	–	inactive	inactive	inactive	inactive	inactive	–	inactive	–	–	–
COc1cc([N+](=O)[O-])ccc1N	inactive	inactive	inactive	38.6 µM (active)	inactive	inactive	inactive	inactive	inactive	inactive	61.1 µM (active)	inactive	–	54.5 µM (active)	inactive	–	inactive	–	–	inactive
CCCCC(=O)N(C)C	inactive	inactive	inactive	inactive	inactive	inactive	inactive	inactive	inactive	inactive	inactive	inactive	inactive	–	inactive	–	inactive	inactive	–	–
C=CCOC(=O)c1ccc(C(=O)OCC=C)c(C(=O)OCC=C)c1	inactive	inactive	–	inactive	inactive	inactive	inactive	inactive	inactive	inactive	inactive	inactive	–	inactive	inactive	–	inactive	inactive	–	inactive
